Drawing on PubChem BioAssay AID652105 (National Center for Advancing Translational Sciences (NCATS), 2013), this text covers max response for 92 compounds.

The whole screen tested about 330,000 compounds, of which about 4,100 (1.2%) were called active. Roughly 2% stayed inconclusive and do not appear here. Only a selection was taken, and actives are over-represented in it overall. Values without a mark were called inactive. How the source made its calls: active means max response of -50% or lower; inconclusive means between -30% and -50%; inactive means -30% or higher.
On the % scale 0 is the no-effect control and ±100 the full control effect.

Phosphatidylinositol 5-phosphate 4-kinase type-2 alpha (Homo sapiens), sequence (P48426 whole entry, looked up, canonical isoform): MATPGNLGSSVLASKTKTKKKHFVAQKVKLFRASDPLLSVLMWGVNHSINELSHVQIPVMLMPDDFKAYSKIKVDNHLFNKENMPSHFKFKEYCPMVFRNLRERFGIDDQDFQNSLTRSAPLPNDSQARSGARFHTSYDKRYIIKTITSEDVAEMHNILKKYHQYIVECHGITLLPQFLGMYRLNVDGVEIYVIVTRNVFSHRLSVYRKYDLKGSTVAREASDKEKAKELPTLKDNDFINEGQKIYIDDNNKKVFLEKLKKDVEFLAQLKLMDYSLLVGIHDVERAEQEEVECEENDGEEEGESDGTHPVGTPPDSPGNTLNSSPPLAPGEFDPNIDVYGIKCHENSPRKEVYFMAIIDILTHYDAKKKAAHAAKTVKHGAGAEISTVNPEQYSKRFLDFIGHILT

For this assay, the target named is Phosphatidylinositol 5-phosphate 4-kinase type-2 alpha (Homo sapiens) (UniProt P48426). The assay is described as follows: qHTS for Inhibitors of phosphatidylinositol 5-phosphate 4-kinase (PI5P4K). Further: value at the top dose of about 77 µM. Conditions: PI5P4Kalpha enzyme, ADP-Glo luminescence, 60 min; stronger effect = lower value. The source says:
In addition to finding PI5P, we discovered the type II phosphatidylinositol 5-phosphate 4-kinase (PI5P4K) family (alpha, beta, gamma isoforms) that catalyze the conversion of PI5P to PI(4,5)P2. Alternatively, PI(4,5)P2 can also be synthesized through phosphatidylinositol-4-phosphate (PI4P) by the type I phosphatidylinositol 4-phosphate 5-kinases (PI4P5K). These PI5P4K enzymes therefore represent one way by which cells can regulate endogenous PI5P levels and play important roles in insulin signaling and in stress responses.
This proposal aims to identify and optimize specific modulators of human PI5P4K, phosphatidylinositol-5-phosphate 4-kinase (Type II PIPK), a family of kinases that regulate AKT signaling and tumor cell growth. In this project we aim to identify inhibitors of human PI5P4K using a quantitative high-throughput screening approach against the MLSMR containing ~400,000 small molecules.
NIH Chemical Genomics Center [NCGC]
NIH Molecular Libraries Probe Centers Network [MLPCN]
Assay Submitter (PI): Atsuo Sasaki, Beth Israel Deaconess Medical Center
2 microL of PI5P4Kalpha/substrate buffer (columns 1-2, 5-48) are dispensed into Greiner white solid bottom 1536-well assay plates; column 3 receives only PI5P4Kalpha buffer as 0x substrate controls; column 4 receives only substrate buffer as 0x PI5P4Kalpha controls. Final assay buffer consists of 0.038 M HEPES pH 7.4, 0.28 mM EGTA, 0.1% CHAPS, and 5% DMSO (final concentration). Compounds are then transferred via Kalypsys pin tool equipped with 1536-pin array (10 nL slotted pins, V&P Scientific, San Diego, CA). Following addition of compound, 1 microL of ATP (5 microM final concentration, all columns) is added to initiate the reaction. ATP is diluted in an assay buffer consisting of 0.02 M HEPES pH 7.4, 60 mM MgCl2, 15 microM ATP, and 0.1% CHAPS. The plates are then incubated at room temperature for 60 minutes. ADP-Glo reagent 1 is added (2 microL) and plates incubated for 45 minutes, before ADP-Glo reagent 2 (4 microL) is added and plates incubated for 30 minutes. They are then transferred to a ViewLux high-throughput CCD imager (PerkinElmer) wherein single end-point measurements of luminescence are acquired using a clear filter.
`O=C1NC(O)CCN1C1CC(O)C(CO)O1` (configuration not stated): the max response was -0.0784%.
The same measure for `O=C1Nc2cc(C(=O)N3CCC(N4CCCCC4)CC3)ccc2S/C1=C\c1ccccc1`: -1.98%; for `Cc1ccc(/C=C/C(=O)Nc2ccc([N+](=O)[O-])c(NC(=O)/C=C/c3ccc(C)o3)c2)o1`: -71.8% (active).
For `COc1cc(N2C(=O)CSC2=S)cc(OC)c1OC` the value was 0.509%; for `O=C(Cc1ccc([N+](=O)[O-])cc1)NCCS(=O)(=O)N1CCN(c2ccccc2)CC1`, -2.51%.
The same measure for `CCSc1nc(O)c(C(c2cccc(OC)c2)c2c(O)nc(SCC)[nH]c2=O)c(=O)[nH]1`: -58.8% (active).
Regarding `O=C1CCCC(O)=C1N=Nc1ccc(S(=O)(=O)N2CCOCC2)cc1`, the max response was -20.1%.
For the compound `COc1ccc(C(C#N)=C2C=CC(=NO)c3ccccc32)cc1`, the max response was -8.83%.
Take `O=Cc1cn(CCOc2ccc(F)cc2)c2ccccc12`: the max response is 7.27%.
The same measure for `CCCCCCN1CCN(C2CN(Cc3cn(CCCCCC)nn3)S(=O)(=O)C2)CC1` (configuration not stated): -1.03%.
The same measure for `C1=C(N2CCOCC2)/C(=C/c2nc3ccccc3[nH]2)CC1`: -77.5% (active).
For `COC(=O)[C@]12CCCCC=C1N(CCC1=CCCCC1)C(=O)[C@H](CC(=O)N1CCSCC1)C2` the value was 6.76%; for `S=c1[nH]nc(COc2ccccc2)n1-c1ccccc1`, 2.36%.
Regarding `Cc1cccc(CNC(=O)c2sc(=O)n(Cc3ccccc3C)c2C)c1`, the max response is 0.532%.
The same measure for `CCC(C)CN1C(=O)CSCC1(C)C(=O)NCc1ccccc1` (configuration not stated): -2.56%.
The same measure for `COc1cccc(-c2cc(NC(C)=O)c3ncc(-c4cccc(C(C)=O)c4)n3c2)c1`: -0.237%; for `CN(C)C(=O)c1cccc(-c2cnc3c(NC=O)cc(-c4ccc(F)cc4)cn23)c1`: -50.2% (active); for `Cc1ccc(N2NC(=O)/C(=C/C=C/c3ccco3)C2=O)cc1C`: -13.7%.
The same measure for `Cc1ccc(C(=O)O)cc1-c1ccc(/C=C2\SC(=O)N(CC(=O)Nc3ccc4c(c3)OCO4)C2=O)o1`: -59.9% (active); for `CCCc1ccc(C(O)c2ncc(-c3cccc(OC)c3)[nH]2)cc1` (configuration not stated): 14%; for `O=[N+]([O-])c1cccc(/C([O-])=C(/C(=S)Nc2ccccc2F)[n+]2ccccc2)c1`: -1.12%.
Consider `CN(C)C(=O)c1cccc(-c2cnc3c(NC=O)cc(-c4ccc(C(=O)N5CCOCC5)cc4)cn23)c1`, for which the max response is -13.4%.
For `COc1ccc(Cc2nnc(NS(=O)(=O)Cc3ccccc3)s2)cc1` the value was -3.92%; for `CC(=O)c1ccc(S(=O)(=O)N2CCC(Oc3ccc(-n4cnnn4)cc3)CC2)cc1`, -1.39%; for `O=C(COC(=O)CCC(=O)c1cccs1)NCc1ccco1`, -63% (active).
For `CCOc1cc(/C=N/NC(=O)c2cc(-c3ccccc3)nc3ccccc23)ccc1O` the value was 1.21%.
For `CC(=O)c1cccc(-c2cnc3c(NC=O)cc(-c4cccc(C(=O)N(C)C)c4)cn23)c1` the value was -9.37%.
With `O=C(CSc1nc2ccccc2c(=O)[nH]1)Nc1nc(-c2ccc(Br)cc2)cs1`, the max response was 2.06%.
The same measure for `CC(C)N(C(=O)CSc1nnc(NC2CC2)s1)c1ccccc1`: 2.4%.
On to `Nc1ccc2nc3c(=O)[nH]c(=S)[nH]c3nc2c1`, for which the max response was -105% (active).
For the compound `CC(=O)Nc1cc(-c2ccccc2F)cn2c(-c3cccc(C(F)(F)F)c3)cnc12`, the max response was -3.13%.
The same measure for `Cc1cc(C(=O)N/N=C/c2ccc(O)c([N+](=O)[O-])c2)c(C)n1-c1ccc(F)cc1`: -71% (active).
For `O=C(c1ncn2c1c(=O)[nH]c1ccccc12)N1CCc2ccccc2C1` the value was -1.33%; for `CC(Sc1ccc(S(=O)(=O)N2CCN(C)CC2)cn1)C(=O)NC1CCCC(C)C1C` (configuration not stated), 0.777%.
For `CCOC(=O)[C@]12CCCC=C1N(CCC1=CCCCC1)C(=O)[C@H](CC(=O)NCCCCc1ccccc1)C2` the value was 0.467%.
Take `CC(=O)c1ccc(S(=O)(=O)N2CCN(C(=O)/C=C/c3ccc4ccccc4n3)CC2)cc1`: the max response is -58.5% (active).
For `Cc1ccc(C(=O)N2CCCc3ccccc32)c(Cl)c1` the value was 0.412%; for `CCCc1c(-c2ccccc2F)ncn1Cc1ccccc1OC`, 4%.
For `O=C(Nc1ccc(F)cc1)C(CCc1ccccc1)N1CCN(CC(=O)N2CCCC2)CC1` (configuration not stated) the value was -9.87%; for `CCOC(=O)N1CCN(C(=O)C[C@@H]2C[C@@]3(C(=O)OC)CC(C)(C)CC=C3N(Cc3ccco3)C2=O)CC1`, -4.8%.
For `Oc1[nH]c2ccc(Br)cc2c1N=Nc1nn[nH]n1` the value was -58.4% (active).
Turning to `CSc1ccc(CN2CCC2(C)C(=O)NCc2ccccc2Br)cc1` (configuration not stated), the max response is 17.1%.
The same measure for `Fc1ccc(COc2ccc(-c3nnco3)cc2)cc1`: -2.69%; for `C=CCc1cccc(/C=N/NC(=O)COc2ccc(-n3cnnn3)cc2)c1O`: -0.249%; for `COc1ccc(C(C)(O)c2nc(-c3cc(F)cc(F)c3)cs2)cc1` (configuration not stated): 30.3%.
With `COc1cc(O)c2c(=O)c3c(O)c(O)ccc3oc2c1OC`, the max response is -7.12%.
For `O=C(COc1ccc(Br)cc1)OCC(=O)c1ccc[nH]1` the value was 1.45%; for `CCCCn1nnnc1C(c1ccccc1)N1CCN(c2ccccc2OC)CC1` (configuration not stated), 1.03%.
The same measure for `CCCCCCCCN1C(=O)[C@H](CC(=O)NCc2cccc3ccccc23)C[C@@]2(C(=O)OC)CCCCC=C12`: 22.3%; for `CCOC(=O)c1sc(=S)n2c1[nH]c(=O)c1ccc(C(=O)OC)cc12`: -52.6% (active); for `CCCNC(=O)C1(C)CCN(Cc2ccc(Cl)c(Cl)c2)C1` (configuration not stated): 6.81%.
In the case of `O=C(COc1ccccc1Cl)Nc1ccc(C(=O)c2ccc(C(=O)O)cc2)cc1`, the max response is -70.5% (active).
The same measure for `COc1cc2c(C(=O)O)c(C)n(C)c2c2ccccc12`: -2.64%; for `CCCNC(=O)c1cc(C2CCCCN2C(=O)OC)on1` (configuration not stated): -2.43%.
The same measure for `Cc1ccc(NC(=O)Cn2c(C)csc2=O)cc1`: 6.3%; for `O=C(O)c1cc([N+](=O)[O-])c(Nc2cccc3ccccc23)c([N+](=O)[O-])c1`: -64.5% (active).
The same measure for `CC1(C(=O)NCc2ccccc2)CN(S(C)(=O)=O)CC(=O)N1CC(F)(F)F` (configuration not stated): -7.01%.
For the compound `COc1cc(Cn2c3ccc(NC(=O)CC(C)c4ccccc4)cc3c(=O)n2C)ccc1F` (configuration not stated), the max response is 2.27%.
For the compound `Cc1nn(C)cc1/C=C1\CCC/C(=C\c2cn(C)nc2C)C1=O`, the max response was -2.16%.
For `Cc1cc(N2C(=O)C(O)=C(C(=O)c3ccc(C)o3)C2c2ccc(OCc3ccccc3)cc2)no1` (configuration not stated) the value was -59.9% (active); for `CCCCN1C(=O)C(CC(=O)NCc2cccs2)CC(C(=O)N2CCCCCC2)=C1C` (configuration not stated), 8.96%; for `O=C(NC(=S)Nc1ccc(S(=O)(=O)N2CCOCC2)cc1)c1ccccc1[N+](=O)[O-]`, -13.4%.
For `COc1ccc(S(=O)(=O)N(C)CC(=O)N2CCCC2)cc1Cl` the value was -1.95%; for `O=C(NCc1ccccc1)C1c2ccccc2OCC(=O)N1CCCN1CCOCC1` (configuration not stated), 0.215%; for `C[C@@H]1C[C@@H]2O[C@H]2/C=C\C=C\C(=O)Cc2c(Cl)c(O)cc(O)c2C(=O)O1`, -50.5% (active).
For `O=C(NC1=CC(=O)c2ccccc2C1=O)c1ccccc1` the value was -2.02%; for `Clc1cccc(Cc2c(-c3cccc(Cl)c3)nc3ccc(Cl)cn23)c1`, -3.6%.
Take `O=C(Cc1ccc([N+](=O)[O-])cc1)N/N=C/c1ccco1`: the max response was -5.81%.
The same measure for `C[C@@H]1CN([C@@H](C)CO)C(=O)CCCn2nncc2CO[C@@H]1CN(C)S(=O)(=O)c1ccc(-c2ccccc2)cc1`: -0.942%.
The same measure for `CCCOc1ccc(F)cc1-c1cc(C(=O)Nc2ccc(F)c(Cl)c2)[nH]n1`: -4.85%; for `Cc1ccc(S(=O)(=O)/N=C2\C=C(NS(=O)(=O)c3ccc(C)cc3)C(=O)c3ccccc32)cc1`: -25.4%.
`COC(=O)C[C@H]1C=C[C@H](NC(=O)c2ccc(F)cc2)[C@@H](CO)O1`: the max response was -0.944%.
The same measure for `CN(C(=O)CN1CCN(c2cc(-c3ccc(OCc4ccccc4)cc3)ncn2)CC1)c1ccccc1`: -25%; for `O=S(=O)(c1ccc(NC(=S)NN=C(C2CC2)C2CC2)cc1)N1CCOCC1`: -67.5% (active).
As to `Cc1cc2nc(-c3ccco3)c(Cc3cccc(F)c3)n2c(C)c1Br`, the max response is -66.2% (active).
Regarding `CS(=O)(=O)c1ccc2nc(NC(=O)C3C4C=CC(C4)C3C(=O)O)sc2c1` (configuration not stated), the max response was -8.9%.
The same measure for `Cc1ccc(CSCC(=O)N(C)CC(=O)Nc2cccc(F)c2)cc1`: 4.92%; for `O=C(c1ccc(CS(=O)Cc2ccccc2Cl)o1)N1CCN(c2ccccc2)CC1` (configuration not stated): -2.59%.
The same measure for `O=C(NC(c1ccc(-c2ccccc2)cc1)c1cnccn1)C1CCN(CCOc2ccc(Cl)cc2Cl)CC1` (configuration not stated): 31%; for `CCOc1cccc(/C=N/NC(=S)NCCN2CCOCC2)c1O`: -0.183%; for `Cc1ccc(-c2ccc(CN3C(C)C(=O)N(Cc4cn(CCC5OCCCO5)nn4)CCS3(=O)=O)cc2)cc1` (configuration not stated): -1.32%.
For `COC(=O)[C@]12CCCCC=C1N(Cc1ccccc1)C(=O)[C@H](CC(=O)NCc1ccc(C)o1)C2`, the max response is -16.1%.
With `CC1(C(=O)NCc2cccc3ccccc23)CCN1Cc1ccc(-c2ccccc2)o1` (configuration not stated), the max response is 25.6%.
`COC(=O)[C@@]12C[C@@H](CC(=O)N3CCC(c4ccccc4)CC3)C(=O)N(Cc3ccccc3)C1=CCC(C)(C)C2`: the max response was 3.29%.
As for `CC1(C)OC(=O)C2=C(C[C@@H](C3CC3)O[C@H]2c2ccc(Cl)cc2)O1`, the max response is 8.12%.
The same measure for `O=C1/C(=C\c2ccc([N+](=O)[O-])cc2)CS(=O)(=O)C/C1=C/c1ccc([N+](=O)[O-])cc1`: -83.1% (active); for `Cc1ccc(Nc2nnc(SCC(=O)c3cc4ccccc4o3)s2)cc1C`: -55.9% (active); for `O=C(/C=C/c1c(Cl)cccc1Cl)NCc1ccccc1`: 3.82%.
For the compound `O=C(COC(=O)c1cc(S(=O)(=O)N2CCCCC2)ccc1Cl)NCc1ccco1`, the max response was -24.6%.
For `CCCOc1ccc(Cn2c(O)cc(=O)[nH]c2=O)cc1` the value was -26.6%; for `C[N+](C)(CCCCCC[N+](C)(C)CCCN1C(=O)c2cccc3cccc(c23)C1=O)CCCN1C(=O)c2cccc3cccc(c23)C1=O`, -72.8% (active).
For `O=[N+]([O-])c1cc(S(=O)(=O)Nc2cccc(Cl)c2)ccc1N=Nc1c(O)[nH]c2ccccc12` the value was -75.5% (active).
